In article PMC7862700, “An all-to-all approach to the identification of sequence-specific readers for epigenetic DNA modifications on cytosine” one finds binding signal data, which are given here for nine sequences.

Common to all, as to assay: DAPPL (digital affinity profiling via proximity ligation, sequencing); 10 mM Tris-HCl pH 7.5, 50 mM NaCl, 1 mM DTT, 4% glycerol, room temperature, 30 min; GST-TFs on glutathione beads, 16-mer random dsDNA library, 0.1% formaldehyde crosslink after washing; high values mean tight binding
Details in all cases: protein: recombinant; tags: N-terminal GST; dsDNA, one strand shown

The target in one assay is T1, ERF (Homo sapiens, UniProt P50548 1-548).
T1 sequence: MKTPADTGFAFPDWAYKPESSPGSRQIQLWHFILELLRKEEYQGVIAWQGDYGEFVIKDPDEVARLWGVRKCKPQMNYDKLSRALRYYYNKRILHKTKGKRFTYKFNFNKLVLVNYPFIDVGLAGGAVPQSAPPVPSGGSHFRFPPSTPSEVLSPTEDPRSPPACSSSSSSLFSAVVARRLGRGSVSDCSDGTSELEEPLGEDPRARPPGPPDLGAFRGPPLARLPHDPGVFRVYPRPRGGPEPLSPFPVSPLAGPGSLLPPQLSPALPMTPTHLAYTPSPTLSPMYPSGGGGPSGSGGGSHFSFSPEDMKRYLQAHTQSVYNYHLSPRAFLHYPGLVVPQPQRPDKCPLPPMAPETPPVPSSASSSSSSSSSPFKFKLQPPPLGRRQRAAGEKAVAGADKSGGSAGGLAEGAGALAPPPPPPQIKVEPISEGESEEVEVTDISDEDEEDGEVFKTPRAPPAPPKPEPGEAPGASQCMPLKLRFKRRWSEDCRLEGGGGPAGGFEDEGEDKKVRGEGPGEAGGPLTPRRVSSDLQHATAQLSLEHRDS
An outline of the steps: (§1)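 Pools of DNA-barcoded human transcription factors, expressed in yeast as GST fusions on glutathione beads and combined with a tag-only sample, were incubated with 200 nmole of a 16-mer random double-stranded DNA library. Incubation took 30 min at room temperature in Tris/NaCl/DTT/glycerol buffer and was followed by washing, 0.1% formaldehyde crosslinking, proximity ligation (BsaI/T4 ligase, 1 h, 37 °C), PCR amplification and sequencing on an Illumina NextSeq500. Binding signal is the ratio of a hexamer's read frequency for a factor to its frequency for the tag-only sample.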

A further assay deals with T2, ETV3L (Homo sapiens, UniProt Q6ZN32 1-361).
T2 sequence: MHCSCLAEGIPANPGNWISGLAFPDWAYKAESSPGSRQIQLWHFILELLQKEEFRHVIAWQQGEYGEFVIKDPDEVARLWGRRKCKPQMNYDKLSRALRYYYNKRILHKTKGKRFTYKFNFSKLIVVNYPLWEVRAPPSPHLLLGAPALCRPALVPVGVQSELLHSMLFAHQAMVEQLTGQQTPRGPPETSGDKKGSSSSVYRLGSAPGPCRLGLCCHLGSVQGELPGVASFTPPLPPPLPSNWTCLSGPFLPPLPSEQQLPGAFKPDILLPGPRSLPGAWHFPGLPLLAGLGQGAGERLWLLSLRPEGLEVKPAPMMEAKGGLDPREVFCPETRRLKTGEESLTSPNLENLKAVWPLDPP
An outline of the steps: as §1

The target in a further assay is T3, ETS2 (Homo sapiens, UniProt P15036 1-469).
T3 sequence: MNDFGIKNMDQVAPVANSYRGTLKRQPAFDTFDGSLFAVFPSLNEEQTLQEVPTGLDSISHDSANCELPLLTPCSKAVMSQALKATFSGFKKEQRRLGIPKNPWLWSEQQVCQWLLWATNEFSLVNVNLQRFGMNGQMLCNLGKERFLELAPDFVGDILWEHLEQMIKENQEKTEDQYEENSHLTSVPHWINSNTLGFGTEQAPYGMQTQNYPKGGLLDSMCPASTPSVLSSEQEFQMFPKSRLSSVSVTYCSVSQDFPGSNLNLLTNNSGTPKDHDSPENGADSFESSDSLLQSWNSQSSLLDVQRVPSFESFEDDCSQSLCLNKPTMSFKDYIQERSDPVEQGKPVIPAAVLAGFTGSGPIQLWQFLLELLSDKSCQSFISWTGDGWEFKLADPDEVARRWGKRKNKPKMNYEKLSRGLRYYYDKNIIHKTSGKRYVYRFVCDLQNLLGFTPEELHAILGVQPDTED
An outline of the steps: as §1

Another assay addresses T4, SPDEF (Homo sapiens, UniProt O95238 1-335).
T4 sequence: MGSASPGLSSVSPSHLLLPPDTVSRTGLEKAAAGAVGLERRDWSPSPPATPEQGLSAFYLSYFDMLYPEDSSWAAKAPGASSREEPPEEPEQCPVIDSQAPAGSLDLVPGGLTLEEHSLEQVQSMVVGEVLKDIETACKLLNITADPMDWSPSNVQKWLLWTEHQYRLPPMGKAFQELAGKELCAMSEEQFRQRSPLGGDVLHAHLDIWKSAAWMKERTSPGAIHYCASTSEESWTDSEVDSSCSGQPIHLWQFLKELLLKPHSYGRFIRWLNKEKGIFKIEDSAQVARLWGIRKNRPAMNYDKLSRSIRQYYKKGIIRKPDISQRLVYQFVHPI
The method in brief:
as §1

The next assay concerns the target T5, ETV7 (Homo sapiens, UniProt Q9Y603 1-341).
T5 sequence: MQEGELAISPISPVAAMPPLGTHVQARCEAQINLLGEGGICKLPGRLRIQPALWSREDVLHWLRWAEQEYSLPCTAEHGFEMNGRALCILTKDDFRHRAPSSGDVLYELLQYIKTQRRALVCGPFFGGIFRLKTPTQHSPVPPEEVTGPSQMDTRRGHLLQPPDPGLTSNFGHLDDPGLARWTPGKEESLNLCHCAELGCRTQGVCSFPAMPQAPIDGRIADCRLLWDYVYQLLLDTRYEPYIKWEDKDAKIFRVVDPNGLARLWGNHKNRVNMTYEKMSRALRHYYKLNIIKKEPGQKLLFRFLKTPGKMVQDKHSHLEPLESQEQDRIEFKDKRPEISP
An outline of the steps: as §1

Another assay has as its target T6, ELF5 (Homo sapiens, UniProt Q9UKW6-2 1-255).
T6 sequence: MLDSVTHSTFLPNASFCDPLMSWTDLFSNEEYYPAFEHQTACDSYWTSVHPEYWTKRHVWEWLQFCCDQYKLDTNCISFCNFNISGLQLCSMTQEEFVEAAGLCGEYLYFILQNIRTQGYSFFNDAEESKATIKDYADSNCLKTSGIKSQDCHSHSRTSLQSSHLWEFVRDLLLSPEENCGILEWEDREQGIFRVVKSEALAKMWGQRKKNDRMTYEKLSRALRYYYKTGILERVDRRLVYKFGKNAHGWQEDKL
The method in brief: as §1

The next assay deals with T7, ETV3 (Homo sapiens, UniProt P41162-2 1-143).
T7 sequence: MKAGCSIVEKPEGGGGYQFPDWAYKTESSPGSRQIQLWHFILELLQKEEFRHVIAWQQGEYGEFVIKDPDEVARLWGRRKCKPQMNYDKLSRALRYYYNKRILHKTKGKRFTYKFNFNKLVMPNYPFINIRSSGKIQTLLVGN
An outline of the steps: as §1

The next assay addresses ETV6 (Homo sapiens, UniProt P41212 1-452). The method in brief:
as §1

Chain of ETV6 (P41212 whole entry): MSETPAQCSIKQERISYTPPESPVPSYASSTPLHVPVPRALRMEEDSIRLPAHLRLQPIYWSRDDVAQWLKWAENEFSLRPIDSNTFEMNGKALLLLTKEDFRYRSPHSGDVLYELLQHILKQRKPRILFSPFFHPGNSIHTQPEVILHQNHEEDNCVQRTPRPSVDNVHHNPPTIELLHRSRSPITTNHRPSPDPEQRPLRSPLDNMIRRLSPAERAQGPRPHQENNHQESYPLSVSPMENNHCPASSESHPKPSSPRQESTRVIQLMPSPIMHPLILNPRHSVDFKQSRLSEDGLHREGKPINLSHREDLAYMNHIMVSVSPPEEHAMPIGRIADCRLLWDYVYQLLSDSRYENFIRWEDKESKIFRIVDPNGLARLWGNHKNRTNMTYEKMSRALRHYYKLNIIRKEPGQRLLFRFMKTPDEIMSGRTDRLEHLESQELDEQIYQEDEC

Regarding ACCCTC, the binding signal is 1.19 fold enrichment (6-mer frequency, TF over GST control) in the assay with ERF; 1.08 fold enrichment (6-mer frequency, TF over GST control) with ETV3L; 1.19 fold enrichment (6-mer frequency, TF over GST control) with ETS2; 1.11 fold enrichment (6-mer frequency, TF over GST control) in the assay with SPDEF; 1.13 fold enrichment (6-mer frequency, TF over GST control) in the assay with ETV7; 1.06 fold enrichment (6-mer frequency, TF over GST control) with ELF5. In addition, the binding signal was 1.16 fold enrichment (6-mer frequency, TF over GST control) with ETV3 and 1.12 fold enrichment (6-mer frequency, TF over GST control) in the assay with ETV6.

For AAAGTT, the binding signal is 1.08 fold enrichment (6-mer frequency, TF over GST control) with ERF; 1.13 fold enrichment (6-mer frequency, TF over GST control) with ETV3L; 1.09 fold enrichment (6-mer frequency, TF over GST control) in the assay with ETS2; 1.01 fold enrichment (6-mer frequency, TF over GST control) with SPDEF; 1.15 fold enrichment (6-mer frequency, TF over GST control) with ETV7; 1.08 fold enrichment (6-mer frequency, TF over GST control) with ELF5. In addition, the binding signal in the assay with ETV3 is 1.09 fold enrichment (6-mer frequency, TF over GST control); with ETV6, 1.06 fold enrichment (6-mer frequency, TF over GST control).

For the sequence GCCCGC, the binding signal was 1.11 fold enrichment (6-mer frequency, TF over GST control) in the assay with ERF; 1.09 fold enrichment (6-mer frequency, TF over GST control) with ETV3L; 1.02 fold enrichment (6-mer frequency, TF over GST control) in the assay with ETS2; 1.04 fold enrichment (6-mer frequency, TF over GST control) with SPDEF; 1.13 fold enrichment (6-mer frequency, TF over GST control) with ETV7; 1.1 fold enrichment (6-mer frequency, TF over GST control) with ELF5. Moreover, the binding signal is 1.16 fold enrichment (6-mer frequency, TF over GST control) with ETV3 and 1.07 fold enrichment (6-mer frequency, TF over GST control) in the assay with ETV6.

Take AGCCTC: the binding signal in the assay with ERF was 1.22 fold enrichment (6-mer frequency, TF over GST control); with ETV3L, 1.32 fold enrichment (6-mer frequency, TF over GST control); with ETS2, 1.3 fold enrichment (6-mer frequency, TF over GST control); in the assay with SPDEF, 1.14 fold enrichment (6-mer frequency, TF over GST control); with ETV7, 1.31 fold enrichment (6-mer frequency, TF over GST control); with ELF5 it was 1.16 fold enrichment (6-mer frequency, TF over GST control). Moreover, the binding signal with ETV3 is 1.15 fold enrichment (6-mer frequency, TF over GST control); in the assay with ETV6, 1.18 fold enrichment (6-mer frequency, TF over GST control).

On to AAGTTT, for which the binding signal with ERF was 1.39 fold enrichment (6-mer frequency, TF over GST control); with ETV3L it was 1.46 fold enrichment (6-mer frequency, TF over GST control); with ETS2, 1.39 fold enrichment (6-mer frequency, TF over GST control); with SPDEF it was 1.37 fold enrichment (6-mer frequency, TF over GST control); with ETV7 it was 1.37 fold enrichment (6-mer frequency, TF over GST control); with ELF5, 1.55 fold enrichment (6-mer frequency, TF over GST control). Further, the binding signal was 1.53 fold enrichment (6-mer frequency, TF over GST control) in the assay with ETV3 and 1.55 fold enrichment (6-mer frequency, TF over GST control) in the assay with ETV6.

Regarding ACGCTG, the binding signal with ERF was 1.21 fold enrichment (6-mer frequency, TF over GST control); in the assay with ETV3L, 1.15 fold enrichment (6-mer frequency, TF over GST control); with ETS2, 1.06 fold enrichment (6-mer frequency, TF over GST control); with SPDEF it was 1.24 fold enrichment (6-mer frequency, TF over GST control); with ETV7, 1.16 fold enrichment (6-mer frequency, TF over GST control); with ELF5, 1.09 fold enrichment (6-mer frequency, TF over GST control). Further, the binding signal was 1.26 fold enrichment (6-mer frequency, TF over GST control) in the assay with ETV3 and 1.09 fold enrichment (6-mer frequency, TF over GST control) with ETV6.

As for GTTCCA, the binding signal is 1 fold enrichment (6-mer frequency, TF over GST control) in the assay with ERF; 1.04 fold enrichment (6-mer frequency, TF over GST control) with ETV3L; 1.13 fold enrichment (6-mer frequency, TF over GST control) in the assay with ETS2; 1.1 fold enrichment (6-mer frequency, TF over GST control) with SPDEF; 1.12 fold enrichment (6-mer frequency, TF over GST control) with ETV7; 1.07 fold enrichment (6-mer frequency, TF over GST control) with ELF5. The binding signal with ETV3 was 1.04 fold enrichment (6-mer frequency, TF over GST control); with ETV6 it was 1.04 fold enrichment (6-mer frequency, TF over GST control).

As for ACTAAG, the binding signal with ERF is 1.04 fold enrichment (6-mer frequency, TF over GST control); in the assay with ETV3L, 1.12 fold enrichment (6-mer frequency, TF over GST control); with ETS2, 1.11 fold enrichment (6-mer frequency, TF over GST control); with SPDEF, 1.16 fold enrichment (6-mer frequency, TF over GST control); in the assay with ETV7, 1.14 fold enrichment (6-mer frequency, TF over GST control); with ELF5, 1.12 fold enrichment (6-mer frequency, TF over GST control). Moreover, the binding signal in the assay with ETV3 is 1.09 fold enrichment (6-mer frequency, TF over GST control); with ETV6, 1.2 fold enrichment (6-mer frequency, TF over GST control).

On to ATCTTT, for which the binding signal was 1.22 fold enrichment (6-mer frequency, TF over GST control) with ERF; 1.34 fold enrichment (6-mer frequency, TF over GST control) with ETV3L; 1.18 fold enrichment (6-mer frequency, TF over GST control) with ETS2; 1.17 fold enrichment (6-mer frequency, TF over GST control) in the assay with SPDEF; 1.13 fold enrichment (6-mer frequency, TF over GST control) with ETV7; 1.21 fold enrichment (6-mer frequency, TF over GST control) with ELF5. The binding signal with ETV3 is 1.21 fold enrichment (6-mer frequency, TF over GST control); with ETV6, 1.2 fold enrichment (6-mer frequency, TF over GST control).
